# Results from PubChem BioAssay (NCATS).
# Inconclusive results are not listed. Where a call stands in place of a potency, no number is given. Calls of active or inactive are those of the source. Unless noted, the call rests on the fitted dose curve; in most records, active means well fitted curve in the direction sought with a large enough effect; inconclusive means small, poorly fitted or top-dose-only effect, or another doubt; inactive means no such curve, though single readings can be large; an effect the other way counts as inactive or inconclusive.
# Legend:
# [1] = target: Thioredoxin reductase 1, cytoplasmic (Rattus norvegicus) (UniProt O89049); test: qHTS Assay for Inhibitors of Mammalian Selenoprotein Thioredoxin Reductase 1 (TrxR1) (AID 488773); settings: Potency: inhibition; further: nearly all actives have a fitted effect of over 40% in size; further: potency means the concentration at half of the fitted maximal effect
# Sequence of Thioredoxin reductase 1, cytoplasmic (Rattus norvegicus) (O89049 whole entry, looked up): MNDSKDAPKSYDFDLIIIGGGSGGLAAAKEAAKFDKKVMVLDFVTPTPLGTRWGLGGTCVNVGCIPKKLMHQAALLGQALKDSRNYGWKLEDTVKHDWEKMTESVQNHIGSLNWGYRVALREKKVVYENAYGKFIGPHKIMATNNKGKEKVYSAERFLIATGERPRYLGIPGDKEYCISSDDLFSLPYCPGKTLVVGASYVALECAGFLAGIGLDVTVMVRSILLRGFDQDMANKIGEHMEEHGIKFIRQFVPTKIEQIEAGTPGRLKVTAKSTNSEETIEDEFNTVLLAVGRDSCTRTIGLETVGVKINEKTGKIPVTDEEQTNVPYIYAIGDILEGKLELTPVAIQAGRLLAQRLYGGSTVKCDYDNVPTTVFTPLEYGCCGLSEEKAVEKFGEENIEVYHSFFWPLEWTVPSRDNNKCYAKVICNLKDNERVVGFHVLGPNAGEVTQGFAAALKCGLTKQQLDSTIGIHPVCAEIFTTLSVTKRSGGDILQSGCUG
# Method in brief: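 Inhibition is scored from the loss of NADPH fluorescence between first and last reads of an 8-min kinetic run. Selenite (400 uM) was the substrate, added after 15 min compound preincubation at room temperature.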
# [2] = target: Flap endonuclease 1 (Homo sapiens) (UniProt P39748); test: qHTS Validation Assay for the Inhibitors of Human Flap endonuclease 1 (FEN1) (AID 488816); further: potency means the concentration at half of the fitted maximal effect
# Sequence of Flap endonuclease 1 (Homo sapiens) (P39748 whole entry, looked up): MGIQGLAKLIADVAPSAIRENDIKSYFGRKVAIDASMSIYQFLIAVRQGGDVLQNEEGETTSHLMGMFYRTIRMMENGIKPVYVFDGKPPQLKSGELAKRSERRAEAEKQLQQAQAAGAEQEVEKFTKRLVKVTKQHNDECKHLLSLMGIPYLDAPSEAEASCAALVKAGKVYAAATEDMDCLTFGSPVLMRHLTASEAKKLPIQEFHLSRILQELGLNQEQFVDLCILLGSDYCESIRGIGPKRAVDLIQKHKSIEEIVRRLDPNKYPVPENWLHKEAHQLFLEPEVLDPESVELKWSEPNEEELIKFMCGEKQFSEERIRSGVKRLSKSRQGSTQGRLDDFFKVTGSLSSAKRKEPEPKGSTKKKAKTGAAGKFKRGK
# Method in brief: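 qHTS format: compounds and 10 nM FEN1 incubated 15 min at room temperature before adding 50 nM substrate. Cleavage followed by reads at 0 and 15 min; normalized data fitted to a four-parameter Hill curve.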
# [3] = target: Chromobox protein homolog 1 (Homo sapiens) (UniProt P83916); test: qHTS Validation Assay for Inhibitors of HP1-beta Chromodomain Interactions with Methylated Histone Tails (AID 488953); further: nearly all actives have a fitted effect of over 50% in size; further: potency means the concentration at half of the fitted maximal effect
# Method in brief: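 Disruption of preformed HP1-beta:H3K9me3 peptide complexes (both 50 nM, PBS pH 7.4 with 0.01% Tween-20) is measured by AlphaScreen after 30 min compound exposure at room temperature, using streptavidin donor and nickel chelate acceptor beads at 10 ug/mL final.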
# [4] = target: Methanococcus maripaludis chaperonin (MmCpn) (UniProt Q6LX38); test: High-Throughput Screening for Modulators of Cytosolic Chaperonin Activity: MmCpn Primary Screen (AID 488978);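 further: 50 nM MmCpn enzyme hydrolysing 30 µM ATP at 37 °C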
# Sequence of Methanococcus maripaludis chaperonin (MmCpn) (Q6LX38 1-543): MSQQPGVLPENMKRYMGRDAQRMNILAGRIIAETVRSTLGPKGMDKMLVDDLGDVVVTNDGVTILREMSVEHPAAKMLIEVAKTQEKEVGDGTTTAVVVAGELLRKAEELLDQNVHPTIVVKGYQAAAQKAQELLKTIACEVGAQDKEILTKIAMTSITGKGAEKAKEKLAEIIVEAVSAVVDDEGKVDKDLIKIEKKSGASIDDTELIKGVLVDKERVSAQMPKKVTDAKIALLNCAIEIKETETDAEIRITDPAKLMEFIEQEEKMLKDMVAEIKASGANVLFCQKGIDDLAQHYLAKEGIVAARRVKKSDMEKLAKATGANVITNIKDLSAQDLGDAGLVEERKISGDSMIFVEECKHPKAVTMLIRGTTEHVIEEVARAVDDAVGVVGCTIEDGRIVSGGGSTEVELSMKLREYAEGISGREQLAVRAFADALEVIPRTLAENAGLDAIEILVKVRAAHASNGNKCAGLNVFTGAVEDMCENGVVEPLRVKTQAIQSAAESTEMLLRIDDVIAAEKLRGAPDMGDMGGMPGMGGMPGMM
# Method in brief: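 Steps: chaperonin 50 nM final; add compound, 5 min RT; start with ATP, 30 uM final; hold 10 min at 37C; add ADP Transcreener HTRF reagent, 5 min; read ex 320, em 590 and 665 nm.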
# [5] = target: Thyrotropin receptor (Homo sapiens) (UniProt P16473); test: qHTS Assay for Antagonists of the Thyroid Stimulating Hormone Receptor (AID 488980); further: series mostly up to about 58 µM
# Sequence of Thyrotropin receptor (Homo sapiens) (P16473 whole entry, looked up): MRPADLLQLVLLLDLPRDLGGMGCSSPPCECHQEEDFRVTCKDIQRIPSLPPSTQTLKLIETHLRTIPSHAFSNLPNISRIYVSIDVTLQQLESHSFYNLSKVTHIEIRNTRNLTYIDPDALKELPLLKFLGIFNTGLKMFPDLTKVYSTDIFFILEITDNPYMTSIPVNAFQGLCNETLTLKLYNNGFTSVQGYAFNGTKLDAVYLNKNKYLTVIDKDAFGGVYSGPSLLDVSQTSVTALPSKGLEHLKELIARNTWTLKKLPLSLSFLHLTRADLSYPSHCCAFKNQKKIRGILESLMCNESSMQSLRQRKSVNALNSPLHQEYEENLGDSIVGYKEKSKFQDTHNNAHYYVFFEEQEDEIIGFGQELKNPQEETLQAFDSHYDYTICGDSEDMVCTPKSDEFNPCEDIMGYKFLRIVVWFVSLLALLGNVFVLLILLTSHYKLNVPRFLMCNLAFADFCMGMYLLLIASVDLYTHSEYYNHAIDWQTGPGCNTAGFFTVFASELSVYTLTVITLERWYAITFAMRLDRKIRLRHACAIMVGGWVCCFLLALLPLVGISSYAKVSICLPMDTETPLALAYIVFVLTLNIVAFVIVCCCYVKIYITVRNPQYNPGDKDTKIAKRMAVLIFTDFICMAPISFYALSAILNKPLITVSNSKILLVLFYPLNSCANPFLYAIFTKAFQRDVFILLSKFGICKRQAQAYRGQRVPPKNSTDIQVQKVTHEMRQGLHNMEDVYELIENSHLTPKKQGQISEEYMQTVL
# Method in brief: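 Readout is cAMP by HTRF competition between cellular cAMP and cAMP-d2 for a cryptate-labelled antibody. Antagonism was assessed in TSHR-transfected HEK293 cells stimulated with 4 nM TSH (EC80, final) in the presence of RO 20-1724.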
# [6] = target: D(1A) dopamine receptor (Homo sapiens) (UniProt P21728); test: HTS Assay for Allosteric Agonists of the Human D1 Dopamine Receptor: Primary Screen for Agonists (AID 488981)
# Sequence of D(1A) dopamine receptor (Homo sapiens) (P21728 whole entry, looked up): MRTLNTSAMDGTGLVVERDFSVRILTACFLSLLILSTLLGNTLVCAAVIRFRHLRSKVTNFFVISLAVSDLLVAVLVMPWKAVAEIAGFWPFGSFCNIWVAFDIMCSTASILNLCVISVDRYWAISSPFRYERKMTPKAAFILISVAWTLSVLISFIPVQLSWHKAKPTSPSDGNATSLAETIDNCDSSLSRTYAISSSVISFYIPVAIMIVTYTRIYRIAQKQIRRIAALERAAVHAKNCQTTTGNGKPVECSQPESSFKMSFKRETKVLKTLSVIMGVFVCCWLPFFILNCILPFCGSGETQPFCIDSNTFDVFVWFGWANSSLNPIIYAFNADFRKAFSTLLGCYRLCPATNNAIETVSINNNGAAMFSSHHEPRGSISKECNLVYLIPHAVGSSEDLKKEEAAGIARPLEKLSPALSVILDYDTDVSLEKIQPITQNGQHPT
# Method in brief: (§1)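 Calcium flux in an inducible, force-coupled HEK293 Trex D1 line (overnight at 30 C): agonist mode is the 180 s kinetic read after compound; potentiator mode is the following 180 s read after dopamine at EC20.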
# [7] = Validation screen for small molecules that induce genotoxicity in human embryonic kidney (HEK293T) cells expressing luciferase-tagged ELG1 (AID 493106)
# Method in brief: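 Cells were dispensed at 2,000 per well, then 23 nL compound or DMSO was pinned in. After 16 hr at 37 °C and 5% CO2, ONE-Glo reagent was added. Luciferase activity was measured following 30 min at room temperature.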
# [8] = target: Thyrotropin-releasing hormone receptor (Homo sapiens) (UniProt P34981); test: qHTS for Small Molecule Agonists and Allosteric Enhancers of Human TRH Receptor: Validation Screen for Agonists (AID 493127;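 active means calcium activation more than 3 SD above the typical response in the agonist read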;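 further: intracellular calcium rise by fluo-8 fluorescence before TRH EC20 addition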); settings: TRH receptor agonist cell assay; at 2 µM; stronger effect = higher value
# Method in brief: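 Compounds are added by online pintool to dye-loaded TRHR cells while fluorescence is recorded every second. A rise in calcium signal during the agonist read marks activation; a later 10 nM TRH addition (EC20) serves the separate enhancer mode.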
# [9] = qHTS for Inhibitors of Cell Surface uPA Generation: Validation Assay (AID 493164);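 further: RAW 264.7 macrophage cells exposed to compound for 18 h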
# Method in brief: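 ATP-Lite luminescence read-out: ATP remains high when uPA activity-dependent LF translocation into the cytoplasm is blocked. RAW 264.7 cells, 18 h compound exposure at 37 C; 7-point titration, 2.45 nM to 38.3 uM final.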
# [10] = target: Galactokinase (Homo sapiens) (UniProt P51570); test: qHTS Validation Assay for Inhibitors of Human Galactokinase (GALK) (AID 493189)
# Sequence of Galactokinase (Homo sapiens) (P51570 whole entry, looked up): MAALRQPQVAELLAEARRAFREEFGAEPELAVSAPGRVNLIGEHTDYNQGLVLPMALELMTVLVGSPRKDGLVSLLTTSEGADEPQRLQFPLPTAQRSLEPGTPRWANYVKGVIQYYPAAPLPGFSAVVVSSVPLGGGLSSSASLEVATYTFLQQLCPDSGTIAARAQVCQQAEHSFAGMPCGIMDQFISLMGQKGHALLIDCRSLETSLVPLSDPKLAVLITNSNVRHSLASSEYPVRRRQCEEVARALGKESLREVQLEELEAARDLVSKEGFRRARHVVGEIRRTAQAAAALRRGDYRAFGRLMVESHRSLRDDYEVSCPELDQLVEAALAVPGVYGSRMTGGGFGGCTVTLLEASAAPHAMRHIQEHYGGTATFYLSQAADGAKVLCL
# Method in brief: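 5 nM GALK / 100 uM galactose / 35 uM ATP, 20 mM HEPES pH8.0, 5 mM MgCl2, 60 mM NaCl, 1 mM DTT, 0.01% BSA (final). RT 1 h; Kinase-Glo Plus luminescence.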
# [11] = Validation screen for small molecules that induce DNA re-replication in SW480 colon adenocarcinoma cells (AID 504364)
# Method in brief: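 Image-based qHTS: compounds were incubated with SW480 cells for 48 hr, nuclei stained with Hoechst, and per-nucleus fluorescence intensity scanned to flag cells with excess DNA content.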
# [12] = target: phosphoglycerate mutase (Leishmania major) (UniProt Q4Q090); test: qHTS Validation Assay to Find Inhibitors of Phosphoglycerate Mutase (AID 504548); settings: Potency: inhibition qHTS;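 further: end-point luminescence from Kinase-GloPlus after the PGAM reaction; series mostly up to about 58 µM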
# Method in brief: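 Inhibition of L. major PGAM was assessed by Kinase-GloPlus luminescence following a 45-minute room-temperature reaction with enzyme at 1.25nM final.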
# [13] = target: Ubiquitin carboxyl-terminal hydrolase 1 (Homo sapiens) (UniProt O94782); test: Inhibitors of USP1/UAF1: Pilot qHTS (AID 504865); further: nearly all actives have a fitted effect of over 35% in size; further: potency means the concentration at half of the fitted maximal effect
# Sequence of Ubiquitin carboxyl-terminal hydrolase 1 (Homo sapiens) (O94782 whole entry, looked up): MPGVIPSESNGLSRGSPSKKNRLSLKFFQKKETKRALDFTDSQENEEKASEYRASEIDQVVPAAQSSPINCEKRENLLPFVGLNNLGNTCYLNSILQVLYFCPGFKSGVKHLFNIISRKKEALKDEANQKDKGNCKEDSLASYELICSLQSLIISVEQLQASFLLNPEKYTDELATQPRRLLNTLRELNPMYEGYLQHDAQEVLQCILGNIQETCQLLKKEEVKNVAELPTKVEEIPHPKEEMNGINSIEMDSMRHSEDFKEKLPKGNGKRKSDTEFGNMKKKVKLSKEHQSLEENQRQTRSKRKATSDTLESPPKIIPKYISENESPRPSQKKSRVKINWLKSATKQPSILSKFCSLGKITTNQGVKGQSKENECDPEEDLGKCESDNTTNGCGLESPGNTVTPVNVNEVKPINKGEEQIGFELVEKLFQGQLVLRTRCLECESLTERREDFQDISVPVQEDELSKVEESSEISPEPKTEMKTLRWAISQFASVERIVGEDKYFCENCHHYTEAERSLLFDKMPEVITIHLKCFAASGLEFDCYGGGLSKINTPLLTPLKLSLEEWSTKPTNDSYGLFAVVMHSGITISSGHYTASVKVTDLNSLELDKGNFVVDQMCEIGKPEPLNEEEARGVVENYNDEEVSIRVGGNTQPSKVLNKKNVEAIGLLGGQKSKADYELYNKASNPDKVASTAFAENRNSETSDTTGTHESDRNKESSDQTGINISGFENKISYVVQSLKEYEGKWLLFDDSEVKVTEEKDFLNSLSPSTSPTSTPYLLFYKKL
# Method in brief: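 In 50mM HEPES pH 7.8 containing 0.5mM EDTA, 1mM TCEP, 0.1 mg/ml BSA and 0.01% Tween-20, 1nM USP1/UAF1 is exposed to compound for 15 min, then Ub-Rho (150nM final) is added and fluorescence is read over time.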
# [14] = qHTS for Inhibitors of ATXN expression: Validation of Cytotoxic Assay (AID 588349)
# Method in brief: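 Titrated compounds are added to cultured HEK293 cells, which are then held at 37 degrees C for 72 hr; loss of intracellular ATP, measured with CellTiter Glo, indicates toxicity.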
# [15] = target: DNA dC->dU-editing enzyme APOBEC-3G (Homo sapiens) (UniProt Q9HC16); test: qHTS for inhibitors of Vif-A3G interactions: Validation (AID 588379)
# Sequence of DNA dC->dU-editing enzyme APOBEC-3G (Homo sapiens) (Q9HC16 whole entry, looked up): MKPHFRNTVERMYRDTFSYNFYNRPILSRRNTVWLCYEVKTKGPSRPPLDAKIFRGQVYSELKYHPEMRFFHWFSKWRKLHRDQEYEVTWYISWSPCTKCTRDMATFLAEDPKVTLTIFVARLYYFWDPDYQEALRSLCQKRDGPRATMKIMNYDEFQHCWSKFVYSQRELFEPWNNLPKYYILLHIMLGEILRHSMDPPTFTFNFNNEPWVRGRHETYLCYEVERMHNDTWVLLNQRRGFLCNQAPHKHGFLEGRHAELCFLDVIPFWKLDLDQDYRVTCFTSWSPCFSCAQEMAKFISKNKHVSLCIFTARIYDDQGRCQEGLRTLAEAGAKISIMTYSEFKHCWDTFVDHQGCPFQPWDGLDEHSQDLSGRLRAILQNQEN
# Method in brief: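 Yellow fluorescence (Ex 488, Em 500-530) of Vif-coexpressing HeLa A3G-eYFP cells, scanned by Acumen cytometer, reports blocked A3G degradation. Cells plated at 700/well overnight at 37 deg C before compound addition, then a further overnight compound incubation at 37 deg C.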
# [16] = target: D(1A) dopamine receptor (Homo sapiens) (UniProt P21728); test: HTS Assay for Allosteric Agonists of the Human D1 Dopamine Receptor: Primary Screen for Potentiators (AID 488982); further: potency means the concentration at half of the fitted maximal effect
# Method in brief: as §1
# [17] = target: Peptidyl-prolyl cis-trans isomerase NIMA-interacting 1 (Homo sapiens) (UniProt Q13526); test: qHTS Validation Assay to Find Inhibitors of Pin1 (AID 504536; active means well fitted inhibition curve with a large enough effect in the polarisation, with a control signal flat, not every such curve was filed as active; the % refers to the polarisation)
# Sequence of Peptidyl-prolyl cis-trans isomerase NIMA-interacting 1 (Homo sapiens) (Q13526 whole entry, looked up): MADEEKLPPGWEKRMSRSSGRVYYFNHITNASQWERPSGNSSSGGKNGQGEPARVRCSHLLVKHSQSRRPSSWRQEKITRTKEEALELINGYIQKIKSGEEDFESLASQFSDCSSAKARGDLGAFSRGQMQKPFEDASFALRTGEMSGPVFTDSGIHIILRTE
# Method in brief: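 Fluorescence polarization competition: compounds (titration) displace HiFluor-488-labeled Pin1-1b peptide from Pin1 (0.3 uM final) in pH 7.5 HEPES buffer with DTT, 10 min at room temperature; %Activity normalized to no-enzyme wells, curves fitted.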
# [18] = target: Phosphoglycerate kinase, glycosomal (Trypanosoma brucei brucei) (UniProt P07378); test: qHTS Validation Assay to Find Inhibitors of Phosphoglycerate Kinase (AID 504547)
# Sequence of Phosphoglycerate kinase, glycosomal (Trypanosoma brucei brucei) (P07378 whole entry, looked up): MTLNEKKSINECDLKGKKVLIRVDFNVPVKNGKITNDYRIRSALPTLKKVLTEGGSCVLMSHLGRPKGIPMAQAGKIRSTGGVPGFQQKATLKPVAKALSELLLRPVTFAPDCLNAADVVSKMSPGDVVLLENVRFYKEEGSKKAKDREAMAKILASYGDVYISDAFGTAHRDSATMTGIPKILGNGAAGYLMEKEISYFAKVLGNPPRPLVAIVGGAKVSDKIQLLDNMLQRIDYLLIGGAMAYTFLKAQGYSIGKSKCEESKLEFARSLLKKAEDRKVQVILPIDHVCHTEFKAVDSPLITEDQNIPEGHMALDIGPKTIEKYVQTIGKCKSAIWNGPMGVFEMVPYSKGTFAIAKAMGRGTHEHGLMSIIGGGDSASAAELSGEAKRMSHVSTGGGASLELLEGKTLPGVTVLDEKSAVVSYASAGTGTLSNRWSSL
# Method in brief: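 Luminescence end-point (Kinase-Glo Plus, 10 min) after a 60 min room-temperature coupled reaction. GAPDH at 100nM final supplies 1,3-BPG to PGK. Buffer: 100mM TEA pH 7.6, 5mM MgCl2, 0.01% Tween-20. Wells lacking PGK served as controls.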
# [19] = Nrf2 qHTS screen for inhibitors: Validation (AID 493153; active means well fitted inhibition curve with a large enough effect in the main read-out, with a control signal flat, not every such curve was filed as active); settings: Potency: luciferase luminescence; viability change: measured here: cytotoxicity max response
# Method in brief: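 A549 ARE_Fluc, 5% FBS OPTI-MEM; cpd titration, 18-24 h, 37°C/5% CO2. Read 1: CellTiter-Fluor (Ex 405/Em 525), cytotox. Read 2: luciferase lum, Nrf2 activity.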
# [20] = target: ATP-dependent 6-phosphofructokinase (Trypanosoma brucei brucei) (UniProt O15648); test: qHTS Assay to Find Inhibitors of T. brucei phosphofructokinase: hit validation (AID 492961);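 further: luminescence reports ADP formed as PFK phosphorylates fructose-6-phosphate with ATP; series mostly up to about 51 µM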
# Method in brief: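 In this biochemical qHTS validation, titrated compounds were tested against 1.25 nM PFK with 0.1 mM ATP and 0.5 mM F6P. Percent activity came from controls lacking or containing enzyme.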
smiles,measurement,setting,value
O=c1c(O)c(-c2ccc(O)cc2O)oc2cc(O)cc(O)c12,Potency,[1],inactive
same,Potency,[2],2.38 µM (active)
same,Potency,[3],39.8 µM (active)
same,outcome,[4],inactive
same,outcome,[5],inactive
same,outcome,[6],inactive
same,Potency,[7],inactive
same,activation,[8],0.938% (inactive)
same,outcome,[9],inactive
same,outcome,[10],inactive
same,Potency,[11],inactive
same,Potency,[12],inactive
same,Potency,[13],50.1 µM (active)
same,outcome,[14],inactive
same,outcome,[15],inactive
COc1ccccc1N1CCN(CCN(C(=O)C2CCCCC2)c2ccccn2)CC1,Potency,[1],inactive
same,Potency,[2],inactive
same,Potency,[3],inactive
same,outcome,[4],inactive
same,outcome,[5],inactive
same,outcome,[6],inactive
same,Potency,[16],inactive
same,Potency,[7],inactive
same,activation,[8],-4.06% (inactive)
same,outcome,[9],inactive
same,outcome,[10],inactive
same,Potency,[11],inactive
same,outcome,[17],inactive
same,Potency,[18],inactive
same,Potency,[12],inactive
same,Potency,[13],inactive
same,outcome,[14],inactive
C[C@H](Cc1ccc(O)c(O)c1)[C@@H](C)Cc1ccc(O)c(O)c1,Potency,[1],9.47 µM (active)
same,Potency,[2],0.752 µM (active)
same,Potency,[3],31.6 µM (active)
same,outcome,[4],inactive
same,outcome,[5],inactive
same,Potency,[7],inactive
same,outcome,[9],inactive
same,outcome,[10],inactive
same,Potency,[11],inactive
same,Potency,[18],inactive
same,Potency,[12],inactive
CN(C)CCCC1(c2ccc(F)cc2)OCc2cc(C#N)ccc21 (configuration not stated),Potency,[1],inactive
same,Potency,[2],inactive
same,Potency,[3],inactive
same,outcome,[4],inactive
same,outcome,[5],inactive
same,outcome,[6],inactive
same,Potency,[16],inactive
same,Potency,[7],inactive
same,activation,[8],3.31% (inactive)
same,outcome,[9],inactive
same,outcome,[10],inactive
same,Potency,[11],inactive
same,outcome,[17],inactive
same,Potency,[18],inactive
same,Potency,[12],inactive
same,Potency,[13],inactive
same,outcome,[14],inactive
O=C1NC(=O)C(c2ccccc2[N+](=O)[O-])=C1Nc1ccc(O)c(Cl)c1,Potency,[1],2.67 µM (active)
same,Potency,[2],18.9 µM (active)
same,Potency,[3],35.5 µM (active)
same,outcome,[4],inactive
same,outcome,[5],inactive
same,outcome,[6],inactive
same,Potency,[16],5.17 µM (active)
same,Potency,[7],inactive
same,activation,[8],1.69% (inactive)
same,outcome,[9],inactive
same,outcome,[10],inactive
same,outcome,[17],inactive
same,Potency,[18],inactive
same,Potency,[12],inactive
same,Potency,[13],inactive
same,outcome,[14],inactive
same,outcome,[15],inactive
Cc1cc(O)c2c(c1)C(=O)c1cc(O)cc(O)c1C2=O,outcome,[4],inactive
same,outcome,[5],inactive
same,outcome,[6],inactive
same,Potency,[16],inactive
same,Potency,[7],inactive
same,activation,[8],10.2% (inactive)
same,outcome,[9],inactive
same,outcome,[10],inactive
same,Potency,[11],inactive
same,outcome,[17],inactive
same,Potency,[18],inactive
same,outcome,[14],inactive
OC(CN1CCN(c2cccc(Cl)c2)CC1)C(c1ccccc1)c1ccccc1 (configuration not stated),Potency,[1],inactive
same,Potency,[2],inactive
same,outcome,[4],inactive
same,outcome,[5],inactive
same,outcome,[6],inactive
same,Potency,[16],inactive
same,Potency,[7],inactive
same,activation,[8],2.44% (inactive)
same,Potency,[19],inactive
same,viability change,[19],1.98%
same,outcome,[9],inactive
same,outcome,[10],inactive
same,outcome,[17],inactive
same,Potency,[18],inactive
same,Potency,[12],inactive
same,Potency,[13],inactive
same,outcome,[14],inactive
same,outcome,[15],inactive
Oc1ccc2ccccc2c1SSc1c(O)ccc2ccccc12,Potency,[1],inactive
same,Potency,[2],inactive
same,Potency,[3],0.006 µM (active)
same,outcome,[4],inactive
same,outcome,[6],inactive
same,Potency,[7],inactive
same,outcome,[9],inactive
same,outcome,[17],inactive
same,Potency,[18],inactive
same,Potency,[12],inactive
same,Potency,[13],inactive
same,outcome,[14],inactive
O=C(c1ccccc1)c1ccc2n1CCC2C(=O)O (configuration not stated),Potency,[1],inactive
same,Potency,[2],inactive
same,outcome,[4],inactive
same,outcome,[6],inactive
same,Potency,[16],inactive
same,Potency,[7],inactive
same,outcome,[9],inactive
same,outcome,[10],inactive
same,Potency,[11],inactive
same,outcome,[17],inactive
same,Potency,[18],inactive
same,Potency,[12],inactive
same,Potency,[13],inactive
same,outcome,[14],inactive
Nc1nc(N)c(N=O)c(OCC2CCCCC2)n1,Potency,[1],inactive
same,Potency,[2],inactive
same,outcome,[4],inactive
same,outcome,[6],inactive
same,Potency,[16],inactive
same,Potency,[19],inactive
same,viability change,[19],-2.98%
same,outcome,[9],inactive
same,outcome,[17],inactive
same,Potency,[18],inactive
same,Potency,[12],inactive
same,Potency,[13],inactive
NC(=NCc1ccccc1)NC(=O)c1nc(Cl)c(N)nc1N,Potency,[1],inactive
same,Potency,[3],inactive
same,outcome,[4],inactive
same,outcome,[5],inactive
same,outcome,[6],inactive
same,Potency,[16],inactive
same,Potency,[7],inactive
same,activation,[8],0.438% (inactive)
same,outcome,[9],inactive
same,outcome,[10],inactive
same,Potency,[11],inactive
same,outcome,[17],inactive
same,Potency,[18],inactive
same,Potency,[12],inactive
same,Potency,[13],inactive
Cc1c(OCC(F)(F)F)ccnc1CS(=O)c1nc2ccccc2[nH]1 (configuration not stated),Potency,[1],inactive
same,Potency,[2],inactive
same,outcome,[4],inactive
same,outcome,[5],inactive
same,outcome,[6],inactive
same,Potency,[16],inactive
same,outcome,[20],inactive
same,Potency,[7],inactive
same,activation,[8],4.38% (inactive)
same,outcome,[9],inactive
same,outcome,[10],inactive
same,Potency,[11],inactive
same,outcome,[17],inactive
same,Potency,[18],inactive
same,Potency,[12],inactive
same,Potency,[13],inactive
same,outcome,[14],inactive
